Source: PubChem
Hits are enriched below; roughly 4% of the tested compounds scored in any of these assays.
GRIN3A LBD mod: binders of NR3A ligand-binding domain, primary screen, biophysical, differential scanning fluorimetry, uHTS; AID 1259313, 2017; hit rate 2.5% among 340,000; Tm shift relative to glycine control, % at 25 µM; NR3A LBD differential scanning fluorimetry, Tm shift; 0% = protein alone, 100% = glycine-bound protein;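 active = melting temperature shift of at least 10% of the positive control shift, at one fixed dose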
FAS TE block: FAS thioesterase domain inhibitors, primary screen, biochemical, fluorescence intensity, uHTS | inhibition, % at 15 µM | hit rate 0.67% among 360,000 | recombinant FAS-TE, OMFH fluorogenic substrate, fluorescence endpoint | Fatty acid synthase (Homo sapiens), P49327;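 active = compounds whose normalised, plate-corrected inhibition of enzyme fluorescence in the single-dose primary screen is 50% or more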;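 also: 0% = DMSO with enzyme and 100% = substrate without enzyme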
ADAM17 inh: ADAM17 inhibitors, primary screen, biochemical, QFRET | AID 720648, 2013 | recombinant ADAM17, EDANS/DABCYL FRET peptide cleavage | Disintegrin and metalloproteinase domain-containing protein 17 (Homo sapiens), P78536 | inhibition, % at 6.95 µM | hit rate 0.83% among 370,000;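 active = inhibition above the mean of compounds lying between control limits plus 3 SD, set per campaign, cut at about 8.5% in these data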;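 also: 0% = DMSO-only wells as the low control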
aDG glyco up: activators of alpha-DG glycosylation, primary screen, uHTS, Pro5-aDG cells, AlphaScreen. alpha-DG glycosylation AlphaScreen (IIH6); 0% Pro5, 100% B10-LARGE cell signal. activation, % at 10 µM. hit rate 0.22% among 360,000. AID 624168, 2012;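 active = activation of at least 8% versus controls, or a plate z-score of at least 8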;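 also: Pro5 are CHO cells carrying HIG-tagged alpha-DG that lacks glycosylation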
ADAM10 inh: human ADAM10 inhibitors, primary screen, biochemical, QFRET, HTS. recombinant ADAM10, EDANS/DABCYL FRET peptide cleavage, 3 h. AID 720582, 2013. Disintegrin and metalloproteinase domain-containing protein 10 (Homo sapiens), O14672. inhibition, % at 7 µM. hit rate 0.62% among 370,000;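 active = inhibition above a per-campaign cutoff equal to the mean of compounds falling between control-based bounds plus 3 SD, cut at about 20% in these data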;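 also: 0% = DMSO wells while the 100% control is not disclosed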
aDG conf: alpha-DG glycosylation enhancers, retest, confirmation, single concentration, Pro5-aDG cells; AID 651671, 2012; hit rate 17% among 600; shares compounds with aDG glyco up; IIH6 AlphaLISA; scaled to LARGE-overexpressing B10 cells as 100%; activation, % at 10 µM (by protocol);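 active = activation of at least 7% in one or more replicates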;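 also: cells exposed to compound for two days before detection; 0% = DMSO-treated Pro5 cells and 100% = DMSO-treated B10-LARGE cells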
Starred values were filed as active, the others as inactive.

What do the screens show for `COc1cccc(N2C(=O)CC(NNc3nc4ccccc4s3)C2=O)c1` (stereo not given)?
GRIN3A LBD mod: -1; FAS TE block: 5; ADAM17 inh: -3; aDG glyco up: 0; ADAM10 inh: -1

Results for COc1ccc(CCC(=O)Nc2ccc(-c3noc(-c4ccc(OC)c(OC)c4)n3)cc2)cc1 ?
GRIN3A LBD mod: 1; FAS TE block: 1; ADAM17 inh: 2; aDG glyco up: 0; ADAM10 inh: 5

What do the screens show for `Cc1ccc(C)c(N2CCN(C(=O)CCCN3C(=S)NC(C)(C)CC3C)CC2)c1` (stereo not given)?
GRIN3A LBD mod: -5; FAS TE block: -9; ADAM17 inh: -1; aDG glyco up: 7.9*; ADAM10 inh: 7; aDG conf: 4

How did O=C(Nc1cccc(Cl)c1)Nc1sccc1-c1nc2ccccc2s1 do in these assays?
GRIN3A LBD mod: 29*; FAS TE block: 36; ADAM17 inh: -18; aDG glyco up: 4.4*; ADAM10 inh: -47; aDG conf: -1

How did FC(F)(F)c1cc(Oc2ccc(Cl)cc2)ncc1-c1nnc(-c2ccc(Cl)cc2)o1 do in these assays?
GRIN3A LBD mod: 0; FAS TE block: 34; ADAM17 inh: 0; aDG glyco up: 0; ADAM10 inh: -8

How did COc1cc(-c2noc(CCC(=O)NC3CCCCC3)n2)cc(OC)c1OC do in these assays?
GRIN3A LBD mod: -1; FAS TE block: -3; ADAM17 inh: 1; aDG glyco up: 0; ADAM10 inh: -13

What do the screens show for `Cc1cccn2c(=O)c(/C=C(\C#N)C(=O)NCc3ccco3)c(N3CCCCC3)nc12`?
GRIN3A LBD mod: -2; FAS TE block: 37; ADAM17 inh: -9; aDG glyco up: 0; ADAM10 inh: -51

Results for O=C(Cc1cccs1)N/N=C\c1ccc([N+](=O)[O-])s1 ?
GRIN3A LBD mod: 0; FAS TE block: -2; ADAM17 inh: 0; aDG glyco up: 13*; ADAM10 inh: -5; aDG conf: 3.9*

How did COc1ccc(C(=O)Nc2cccc(-c3ccc4nncn4n3)c2)cc1OC do in these assays?
GRIN3A LBD mod: -1; FAS TE block: -4; ADAM17 inh: -1; aDG glyco up: 0; ADAM10 inh: 6

What do the screens show for `N=c1n(CCN2CCOCC2)c2ccccc2n1CC(=O)c1ccc(Cl)c(Cl)c1`?
GRIN3A LBD mod: -4; FAS TE block: 13; ADAM17 inh: 1; aDG glyco up: 7.7*; ADAM10 inh: 7; aDG conf: 6.6*

What do the screens show for `CCOC(=O)c1[nH]c(C)c(CN(CCc2ccccc2)S(C)(=O)=O)c1C`?
GRIN3A LBD mod: 2; FAS TE block: 9; ADAM17 inh: 5; aDG glyco up: 0; ADAM10 inh: 7

Results for Cc1ccc(OCCCCNC2CCCCC2)c(C)c1 ?
GRIN3A LBD mod: 0; FAS TE block: -7; ADAM17 inh: -1; aDG glyco up: 6.9*; ADAM10 inh: 2; aDG conf: 1

How did COc1cc(N)c(Cl)cc1C(=O)OC(C)C(=O)Nc1cccc(S(=O)(=O)N2CCOCC2)c1 (stereo not given) do in these assays?
GRIN3A LBD mod: -3; FAS TE block: -2; ADAM17 inh: 4; aDG glyco up: 0; ADAM10 inh: 6

Results for Cc1sc2ncn(CC(=O)N3CCCC(C)C3)c(=O)c2c1S(=O)(=O)N1CCCCC1 (stereo not given) ?
GRIN3A LBD mod: -1; FAS TE block: -2; ADAM17 inh: -3; aDG glyco up: 0; ADAM10 inh: -1

Results for CCOC(=O)CN(C(=O)CSc1nnc(CNc2ccc(F)cc2)n1CC)c1ccc(F)cc1 ?
GRIN3A LBD mod: -4; FAS TE block: -15; ADAM17 inh: -3; aDG glyco up: 5.2*; ADAM10 inh: -4; aDG conf: 0
